Assay results published in PubChem BioAssay (EPA / NIEHS).
The source made the active and inactive calls. Rule for the calls: active = hit-call score of the fitted dose curve at least 0.9, where 1 is the maximum; inactive = score below 0.9.

Experiment: IUF_NPC1a_proliferation_area_72hr: Leibniz Research Institute for Environmental Medicine (IUF) 72-hour Neural Progenitor Cell Proliferation Area Assay (NPC1a) (AID 2284208)
Experimental: IUF_NPC1 is a cell-based, multiplexed assay that uses hNPC, a human primary neural progenitor cells, with measurements taken at 72 hours after chemical dosing in a 96-well plate. Human neural progenitor cells (hNPC) are generated from human fetal brain cortex at gestational week (GW) 16-19. Grown in suspension culture and under proliferative conditions (proliferation media and growth factors), these cells represent neural progenitor cell proliferation. In the NPC1 assay, hNPC's are exposed to the test compound for 72h. Cell proliferation is assessed as an increase in sphere area using automated phase contrast imaging and as incorporation of Bromodeoxyuridine (BrdU) during DNA synthesis using a luminescence-based cell proliferation ELISA. In parallel, the cell viability is assessed using an alamar blue viability assay and the cytotoxicity using a lactate dehydrogenase dependent membrane integrity assay.IUF_NPC1a_proliferation_area_72hr is one of 4 assay components measured from the IUF_NPC1 assay. It is designed to measure cell proliferation as assessed by an increase in sphere area over 72 h using automated phase contrast imaging.Data from the IUF_NPC1a_proliferation_area component was analyzed at the endpoint IUF_NPC1a_proliferation_area in the positive analysis fitting direction relative to DMSO as the negative control and baseline of activity. Using a type of growth reporter, gain or loss-of-signal activity can be used to understand cell proliferation effects.
After the cell expansion period, the cells are cultured for up to four weeks in which they are passaged every week. Between one to three days after passaging, depending on the size chosen for passaging, spheres at a size of 0.3 mm are used in the assay. For the assessment of neural progenitor cell proliferation, the spheres are plated in poly-Hema coated 96-well U-bottom plates filled with proliferation medium containing growth factors (EGF and FGF). One 0.25 - 0.35 mm big sphere is plated in the middle of each well. Within 3 days NPCs proliferate and grow in size. Cultivation during the test method is performed at 37C and 5% CO2 at a pH of 7.2-7.6. As a positive control, spheres are cultivated in the absence of growth factors (EGF and FGF), which dramatically reduces proliferation. Exposure starts on the plating day (day 0) and is continued over three days, without chemical renewal, until the experiment is terminated. The assay is terminated by the assessment of cell viability, cytotoxicity, and proliferation by BrdU. All endpoints are generated from the same experimental run and from each well/sphere in the 96-well plate.

Compound	outcome	AC50
CO/N=C(/C1=NOCCO1)c1ccccc1Oc1ncnc(Oc2ccccc2Cl)c1F	inactive	
CC(C)(C)C(=O)C(Oc1ccc(Cl)cc1)n1cncn1 (stereo unspecified)	inactive	
N#CN=C1SCCN1Cc1ccc(Cl)nc1	inactive	
CC1(C)C(C=C(Cl)Cl)C1C(=O)OC(C#N)c1cccc(Oc2ccccc2)c1 (stereo unspecified)	inactive	
CS(=O)(=O)c1ccc(C(=O)C2C(=O)CCCC2=O)c([N+](=O)[O-])c1	inactive	
COC(=O)N(C(=O)N1CO[C@@]2(C(=O)OC)Cc3cc(Cl)ccc3C2=N1)c1ccc(OC(F)(F)F)cc1	inactive	
COP(=S)(OC)SCn1nnc2ccccc2c1=O	inactive	
O=C(Nc1ccccc1-c1ccc(Cl)cc1)c1cccnc1Cl	inactive	
CCNC(=O)NC(=O)C(C#N)=NOC	inactive	
CS(=O)(=O)c1cc(C(F)(F)F)ccc1C(=O)c1cnoc1C1CC1	inactive	
CN/C(=N\[N+](=O)[O-])NCc1cnc(Cl)s1	inactive	
Cc1c(COC(=O)[C@@H]2[C@H](/C=C(\Cl)C(F)(F)F)C2(C)C)cccc1-c1ccccc1	inactive	
CNC(=O)Oc1cccc2ccccc12	inactive	
C=C(C)CN(CC)c1c([N+](=O)[O-])cc(C(F)(F)F)cc1[N+](=O)[O-]	inactive	
CCSC(=O)N1CCCCCC1	inactive	
CCOP(=O)(OCC)Oc1nc(Cl)c(Cl)cc1Cl		8.27 µM (active)
